Reference: PubChem BioAssay (NCI)
Compounds without any hit were thinned out: in the full panel of roughly 83,000, 20% have a hit.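 Growth was measured after 48 h exposure to one concentration of compound in 96-well plates. Values under 10 count as active.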 A number with no mark means an inactive call. Active and inactive are the calls of the source.

Test system: MDA-MB-468 breast
Assay: NCI-60 one-dose screen, 48 h (100 = growth as untreated, 0 = no growth, -100 = all killed)
Settings: 10 µM unless noted

Row | Structure (SMILES) | growth
1 | COc1cc(C(=O)/C=C/c2c(-c3ccc(F)cc3)nc3sccn23)cc(OC)c1OC | 12.8%
2 | CC(C)(C)OC(=O)N1CCc2c(sc3ncnc(N/N=C/c4cccc5ccccc45)c23)C1 | 5.85% (active)
3 | O=C(Cn1cc(COc2ncnc3c2cnn3-c2ccccc2)nn1)Nc1cccc2ccccc12 | 86.5%
4 | N#Cc1nc(-c2ccc(Cl)cc2)oc1N1CCC(S(=O)(=O)N2CCOCC2)CC1 | 97.5%
5 | O=C1/C(=C/c2cc(F)cc(F)c2)Cc2cc(F)cc(F)c21 | 74.1%
